The values that follow come from PubChem BioAssay AID1117264 (The Scripps Research Institute Molecular Screening Center, 2014).

Out of some 89,000 compounds screened, about 440 (0.49%) were called active.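 The calls were made as follows: active = inhibition above the mean inhibition across all screened compounds plus 3 SD (cut at about 11% in these data); inactive = the rest.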 The list comes from a sample in which actives are over-represented; it also holds similar structures and randomly drawn compounds.

This assay deals with RNA-editing ligase 1, mitochondrial (Trypanosoma brucei brucei) (UniProt P86926). Nature of the assay: TbREL1 RNA ligase inhibitors, primary screen, biochemical, FRET fluorescence (AID 1117264).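 Also: 0% = plate median of test wells and 100% = NSC42067 control.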 To be noted: TbREL1 RNA ligation, at 9.66 µM, stronger effect = higher value.
Sequence of RNA-editing ligase 1, mitochondrial (Trypanosoma brucei brucei) (P86926 whole entry, looked up): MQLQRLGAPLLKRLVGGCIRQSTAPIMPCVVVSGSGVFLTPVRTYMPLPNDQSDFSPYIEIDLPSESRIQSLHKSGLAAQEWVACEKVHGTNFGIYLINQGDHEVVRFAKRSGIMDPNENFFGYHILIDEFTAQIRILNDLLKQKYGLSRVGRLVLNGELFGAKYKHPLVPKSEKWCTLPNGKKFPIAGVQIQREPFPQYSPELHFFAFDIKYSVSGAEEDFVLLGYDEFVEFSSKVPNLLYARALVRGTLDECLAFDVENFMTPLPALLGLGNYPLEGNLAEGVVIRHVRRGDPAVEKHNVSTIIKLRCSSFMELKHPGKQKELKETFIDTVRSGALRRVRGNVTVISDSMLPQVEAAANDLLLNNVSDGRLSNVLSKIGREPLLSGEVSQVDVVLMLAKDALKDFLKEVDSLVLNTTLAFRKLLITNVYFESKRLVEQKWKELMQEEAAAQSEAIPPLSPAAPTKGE
`O=C(COC(=O)/C=C/c1ccc2c(c1)OCO2)NC1CCS(=O)(=O)C1` (stereo not given): the inhibition (in general, the relative decrease from the control value, in per cent) is -1.84% (inactive).

As for `CCCCN(C1CCS(=O)(=O)C1)S(=O)(=O)c1ccc(C(C)C)cc1` (stereo not given), the inhibition is 0.44% (inactive). In the case of `Cc1nc2ccc(C(=O)N3CCN(C(=O)C(C)(C)C)CC3)cc2n1C1CCCC1`, the inhibition was -0.3% (inactive). Under `COCC(=O)N(C)[C@H]1C[C@H]2c3cc(Oc4ccccc4C)ccc3CCN2C(=O)[C@H]1[C@H](C)O` stands 1.02% (inactive); under `Cc1nnsc1C(=O)Nc1cccc(Cl)c1C`, 11.4% (active).

With `COc1cc(NC(=O)C2CCCN(S(=O)(=O)c3ccc(C(C)(C)C)cc3)C2)cc(OC)c1` (stereo not given), the inhibition was 5.8% (inactive). As for `CC1CN(CC(=O)NC(C)c2ccccc2)CC(C)O1` (stereo not given), the inhibition was 1.72% (inactive). Under `O=C(Nc1ccon1)c1nc[nH]c1C(=O)NCc1ccccc1` stands 5.43% (inactive). For the compound `O=C(CN1CCN(c2ccccn2)CC1)NCc1cccs1`, the inhibition is -2.97% (inactive). For the compound `O=C(Nc1ccc(N2CCN(C(=O)c3ccccc3)CC2)c(Cl)c1)c1ncn[nH]1`, the inhibition was -4.97% (inactive).

For `COc1cc(NC(=O)CCS(=O)(=O)c2ccc3c(c2)oc(=O)n3C)cc(OC)c1`, the inhibition is 12.5% (active). `N/C(=N\OC(=O)Cc1ccc([N+](=O)[O-])cc1)c1ccccn1`: the inhibition was 5.64% (inactive). As to `CCNC(=O)N1CCCC(C(=O)c2ccc(-c3ccccc3)cc2)C1` (stereo not given), the inhibition is -3.04% (inactive). For `Cc1cccc(C)c1NC(=O)C(c1cccc(F)c1)N1CCN(C)CC1` (stereo not given), the inhibition is -2.52% (inactive). Next, `CCOc1ccc(C(=O)CCC(=O)Nc2ccncc2)cc1`: -0.23% (inactive). As for `CCNc1nc(Oc2ccc(C(=O)OC)cc2)nc(N2CCOCC2)n1`, the inhibition is 3.37% (inactive). Next, `CN(CC(=O)Nc1ccccc1[N+](=O)[O-])Cc1ccc(Br)cc1`: 1.93% (inactive). Consider `COc1ccc(N2C(=O)CC(Nc3ccc(F)cc3)C2=O)c([N+](=O)[O-])c1` (stereo not given), for which the inhibition was -1.86% (inactive). For `COc1ccc(CCNC(=O)CSc2nc3[nH]ncc3c(=O)n2-c2cccc(C(F)(F)F)c2)cc1OC`, the inhibition is -1.55% (inactive).

As to `COC(=O)[C@@]12CCCCC=C1N(CCc1ccc(Cl)cc1)C(=O)[C@H]2CC(=O)NCc1ccc(OC)c(OC)c1`, the inhibition is -3.3% (inactive). Under `O=C(O)COCC(=O)NCc1csc2ccc(Cl)cc12` stands 2.32% (inactive). As for `COc1ccc(C(C(=O)Nc2c(C)cccc2C)N2CCN(c3ccc(C)cc3)CC2)cc1` (stereo not given), the inhibition was 23.2% (active). With `Cc1cccc(C(=O)Nc2ccc3c(c2)C(=O)N(CC(C)C)C3=O)c1`, the inhibition is 5.77% (inactive).

For `COC(=O)C(C)Oc1ccc2c(c1)O/C(=C\c1cccc(Br)c1)C2=O` (stereo not given), the inhibition was 1.78% (inactive). With `O=C(NCc1ccccc1)C1c2ccccc2OCC(=O)N1C1CC1` (stereo not given), the inhibition is 4.12% (inactive).
